Shown is part of a subset that was picked to be rich in hits.
E coli RNAP: E. coli RNAP inhibitors, biochemical. 62,000 tested, 0.2% active. inhibition, %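 (tested at 10 µM)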. AID 559, 2006. DNA-directed RNA polymerase subunit beta (Escherichia coli (strain K12)), P0A8V2. E. coli RNA polymerase, fluorescence transcription assay; in the data active = inhibition above about 20%;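 also: 0% = enzyme without compound and 100% = no enzyme blank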
TNAP act DEA: human TNAP enzyme activators, primary screen, biochemical, luminescent, intermediate phosphate acceptor level. purified TNAP, CDP-star luminescence, 100 mM DEA, 30 min; stronger effect = higher value; scale: 0 levamisole-inhibited, 1 vehicle-only enzyme. Alkaline phosphatase, tissue-nonspecific isozyme (Homo sapiens), P05186. AID 813, 2007. 64,000 tested, under 10 active. activation factor at 20 µM;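 active = activation factor of at least 2 at 20 µM, relative to controls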
PLAP activator: PLAP enzyme activators, biochemical, luminescence, HTS. AID 696, 2007. Alkaline phosphatase, placental type (Homo sapiens), P05187. 96,000 tested, 1.2% active. activation fold at 20 µM. purified PLAP enzyme, luminescent substrate read-out; stronger effect = higher value; in the data active = activation fold above about 2
Target sequence (P05187 whole entry, looked up): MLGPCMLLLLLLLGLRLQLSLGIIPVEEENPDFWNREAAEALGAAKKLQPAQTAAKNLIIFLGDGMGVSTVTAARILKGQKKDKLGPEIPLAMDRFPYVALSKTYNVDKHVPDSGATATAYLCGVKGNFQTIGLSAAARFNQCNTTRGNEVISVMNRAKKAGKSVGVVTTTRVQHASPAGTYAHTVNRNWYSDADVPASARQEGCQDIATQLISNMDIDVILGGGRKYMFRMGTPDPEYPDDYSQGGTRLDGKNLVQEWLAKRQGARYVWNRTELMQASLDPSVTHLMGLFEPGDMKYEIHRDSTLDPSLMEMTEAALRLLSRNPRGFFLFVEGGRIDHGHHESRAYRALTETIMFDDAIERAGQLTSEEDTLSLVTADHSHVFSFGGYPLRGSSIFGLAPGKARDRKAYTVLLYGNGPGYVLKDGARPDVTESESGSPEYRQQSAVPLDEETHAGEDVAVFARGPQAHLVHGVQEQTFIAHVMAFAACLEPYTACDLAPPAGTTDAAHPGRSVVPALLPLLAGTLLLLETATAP
Active calls of the source: *; x = not tested or not shown.

SMILES	E coli RNAP	TNAP act DEA	PLAP activator
Cc1c(Br)cc(C(=O)NC2CCCCC2)c(C)c1C	x	x	1
Cc1cc(C)n(Cc2ccccc2Cl)n1	8	0.9	1
CCOc1ccc(N2CC(C(=O)OC)CC2=O)cc1 (configuration not stated)	-14	1	1
O=C(c1ccccc1Oc1ccccc1)N1CCN(c2ccccc2F)CC1	x	x	1.4
CC1CCN(C(=O)CSc2nnc(-c3ccc(S(=O)(=O)N4CCOCC4)cc3)n2C)CC1	4	0.9	x
CC(=O)c1c(C)[nH]c(C(=O)OCC(=O)N2CCN(S(=O)(=O)c3ccc(C)cc3C)CC2)c1C	x	x	2*
Cc1cc(NC(=O)CSc2nc3ccc(Cl)cc3[nH]2)no1	x	x	2.7*
O=C(COc1ccccc1Cl)NNC(=O)C1CCCO1 (configuration not stated)	x	x	2*
O=C(c1cnccn1)N1CCN(C/C=C/c2ccccc2)CC1	-2	0.9	1.1
O=C(CN1CCC(Cc2ccccc2)CC1)NC(=O)NCc1ccco1	15	0.9	1.3
CC(NC(=O)c1cc2ccccc2o1)C(=O)O (configuration not stated)	44*	1	0.9
c1csc(Cc2nn3c(-c4n[nH]c5c4CCC5)nnc3s2)c1	6	1.1	2.1*
c1ccc(COc2ccc(Nc3ncnc4nc[nH]c34)cc2)cc1	2	1	2.3*
COc1ccc2c(C)nc(Nc3nc(C)cc(=O)[nH]3)nc2c1	7	1.1	x
CC1CN(c2nc3c(c(=O)n(C)c(=O)n3C)n2Cc2c(F)cccc2Cl)CC(C)O1 (configuration not stated)	12	0.9	1.8
Cc1nn(C(C)C(=O)NCc2ccccc2)c(C)c1[N+](=O)[O-] (configuration not stated)	x	x	0.9
COc1ccc(CCNC(=O)c2cc(-c3ccc(C)c(C)c3O)n[nH]2)cc1OC	x	x	2.1*
COc1ccc(-n2c(SCCC(=O)O)nnc2-c2ccncc2)cc1	5	1	1.2
O=C(Nc1ccccc1C(=O)NCc1ccco1)c1ccccc1	4	0.9	1
O=C(O)c1cc(Cl)ccc1NC(=O)C1CCCO1 (configuration not stated)	10	1	1.1
CCC(C)NC(=O)C1CCN(S(=O)(=O)c2ccc(OC)cc2)CC1 (configuration not stated)	x	x	0.8
CCC(=O)N1CCc2cc(S(=O)(=O)NC(Cc3ccccc3)C(=O)NC3CCCCC3C)ccc21 (configuration not stated)	x	x	2.3*
COC(=O)c1ccc(C2NC(C(=O)O)CS2)cc1 (configuration not stated)	9	0.9	1
CCC(Sc1nc(-c2ccccc2)c(C#N)c(=O)[nH]1)C(=O)Nc1cc(C)on1 (configuration not stated)	4	0.9	1
CCc1nc(SCC(=O)NNC(=O)C2CCCCC2)c2ccccc2n1	x	x	1.7
SMILES	E coli RNAP	TNAP act DEA	PLAP activator
CCC(Sc1nc2c(c(=O)n1CC)SC(C)C2)C(=O)OC (configuration not stated)	x	x	1.2
CCc1ccc(-n2nnnc2SCC(=O)NNC(=O)c2ccco2)cc1	x	x	2.3*
CC(CN1CCCCC1)OC(=O)C(C)(c1ccccc1)c1ccccc1 (configuration not stated)	x	x	1.8
CCCCN(CC)C(=O)c1ccc(Cl)c(Cl)c1	9	0.9	1.2
O=c1[nH]cnc2scc(-c3ccc(-c4ccccc4)cc3)c12	x	x	0.8
Cc1cc(NC(=O)C2CCCN(S(=O)(=O)c3c(C)noc3C)C2)n[nH]1 (configuration not stated)	5	1	0.8
COCCn1c(SCc2nc3sc(C(=O)OC)c(C)c3c(=O)[nH]2)nc2ccccc21	0	1	1.1
Cc1cc(C)nc(Nc2ncc(O)n2-c2ccc(C)c(Cl)c2)n1	1	1.1	1.9
C#CCSc1nnc(-c2ccc(OC)cc2)o1	x	x	0.9
CCOCCCn1c(-c2ccc(Cl)cc2)n[nH]c1=S	x	x	2.4*
CCC(C)n1c(SCC(=O)NC(=O)Nc2ccc3c(c2)OCCO3)nc2ccccc2c1=O (configuration not stated)	3	0.8	1
COc1ccc(-c2nnn(CC(=O)Nc3sc4c(c3C#N)CCCC4)n2)cc1	5	0.9	1.1
Cc1cc(C)c(C)c(S(=O)(=O)N2C(=S)NC(=O)C2C(C)C)c1C (configuration not stated)	x	x	1.1
COC(=O)c1cc(CSc2nnc(NC3CCCCC3)s2)oc1C	5	1	1.2
CC(C)NC(=O)c1sc2nc3c(c(-c4cccs4)c2c1N)CN(C)CC3	x	x	2*
CSc1ccc(N2C(=O)NC3(CCCCC3)C2=O)cc1	-6	0.9	0.9
O=C(COC(=O)C1=Cc2ccccc2OC1)NC1CCCC1	x	x	0.9
FC(F)(F)c1cnc(Oc2ccc(-c3nnco3)cc2)c(Cl)c1	3	0.9	1.1
CN1CCN(C(c2ccc(F)cc2)c2nnnn2Cc2cccs2)CC1 (configuration not stated)	x	0.9	1.6
CC1CCN(c2ccc(C(=O)NCc3cccs3)cn2)CC1	1	1	0.8
Cc1cc(C(F)(F)F)nn1CC(=O)NNC(=S)Nc1ccc(F)cc1	x	x	2.8*
CCn1c(=S)[nH]c2ccccc21	x	x	2.1*
C=CCn1c(C(C)NC(=O)COC)nc2ccccc21 (configuration not stated)	2	1	1.2
COC(=O)CSc1nnc([C@H](CC(C)C)NC(=O)OC(C)(C)C)o1	x	0.9	1.3
Cc1cc(NC(=O)CSc2nnc3c(C)cc4cc5c(cc4n23)OCO5)no1	5	0.8	1.1
SMILES	E coli RNAP	TNAP act DEA	PLAP activator
Cc1cc(C)cc(-n2c3nc4ccccc4nc3c3c(=O)n(Cc4ccco4)cnc32)c1	8	0.9	1.7
CCC(=O)Nc1cc(C(=O)OC(C(=O)c2ccc(C)c(C)c2)c2ccccc2)ccc1C (configuration not stated)	x	x	1.3
N#Cc1c(NC(=O)CSc2nnc(-c3ccccc3)o2)sc2c1CCCC2	x	x	0.9
COc1ccc(CCc2nc(C)ccc2O)cc1	x	x	1
Cc1cc(C(=O)OCC(=O)N2CCN(c3ccccc3)CC2)c2ccccc2n1	-2	1	1.7
O=C1NCN(c2ccccc2)C12CCN(c1nnnn1-c1ccccc1)CC2	1	1	1.5
COc1cc(C(=O)Nc2ccc(-c3nc4cc(C)ccc4o3)c(O)c2)cc(OC)c1OC	-1	1	2.7*
O=C1CC(c2ccco2)CC(O)=C1C=Nc1ccc(Br)cc1 (configuration not stated)	x	x	0.7
Cc1cccc(C)c1NC(=O)CN(C)CC(=O)Nc1cc(Cl)ccc1C#N	x	x	1.9
N#Cc1nc(-c2cccc(Cl)c2)oc1NCc1cccnc1	x	x	2*
COc1ccc(OC)c(Nc2nc(-c3sc(C)nc3C)cs2)c1	8	1	2.1*
COc1ccc(-c2cc(-c3c(O)c(OC)c4occc4c3OC)[nH]n2)cc1	x	x	2.3*
Cc1cc(NC(=O)CSc2nc3cc(Cl)ccc3s2)no1	x	x	0.5
CS(=O)(=O)N(CC(=O)N1CCN(Cc2ccccc2)CC1)Cc1ccccc1	-1	0.9	1.3
O=C(Nc1ncccc1O)c1cccc(S(=O)(=O)N2CCc3ccccc32)c1	4	1	2.5*

High-throughput results from PubChem.
